The OligoGym collection

Target: EPHX1
Test: pooled miR-30 sensor sort-seq; sequence = guide strand
Details: shRNA
Note: reference of the scale not given here.

| Sequence | sensor-assay potency score (higher = more potent) |
| --- | --- |
| TTGTAAAAGATCCTGGCGGTGG | -0.0602 |
| AAAACTCGTAGAAAGAGCCGGG | 0.199 |
| AAAGTTTCCTCTTTGTCCCGGG | 0.0687 |
| TTGTCCCGGGAGATGAACCAGT | -1.24 |
| TTGGTCAGCAGGTCGTCCAGGG | -0.558 |
| TGGATCTCCTCATCTGACGTTT | -0.892 |
| TTCAATCTTAGTCTTGAAGTGA | -0.0669 |
| ATCAGCTTGTAAAAGATCCTGG | -0.191 |
| TCTTAGTCTTGAAGTGAGGGTA | 0.435 |
| TCTCCTTGTAGAAGCGCTGGGA | -0.317 |
| TAGGAATAGGAGATGAGCTTTG | -0.367 |
| TCATCTGACGTTTCCACCTTGA | -0.126 |
| AACTTCTCTAGAATATAGGCAG | -0.342 |
| TCGTCCAGGGAGAACTTCCTTT | -1.04 |
| TACTTGAACCTCACCCACTTTT | -0.563 |
| TTCTCCTTGTAGAAGCGCTGGG | -0.596 |
| TAAAACTCGTAGAAAGAGCCGG | -0.339 |
| TTCAAAAACGTGCTCATCGCTC | -0.238 |
| TTGTCCAGTAGAGCATGACGTT | -1.4 |
| TTGGAGTTGAAGCCATAGTGGA | -0.99 |
| TCATGCTTCTGGGTCATCCAGC | -0.602 |

Target: EPHX2
Test: as above
Details: shRNA

| Sequence | sensor-assay potency score (higher = more potent) |
| --- | --- |
| TTTCTGGAAAGCATCATTCAGA | -0.533 |
| TCGCTTGCTCTGAAGAGGCTTT | -0.734 |
| TTCAGCTCACACATCAGCTGGG | 0.39 |
| TAGTGAATCCTTTCTTCCTGAG | -0.285 |
| TTCTTGGAAGTAGAGCTGGTAA | -0.749 |
| TTGGATTGCAAGAGGTCGGCAG | -0.532 |
| AACTGCTGCACATAGAACTGGA | -0.354 |
| TTCCATGCAATATTCTTCTATT | -0.473 |
| TCTCTCAGCACGGTCGTCCAGC | -0.771 |
| TAGAACTGGATTTCCTCCTCAG | 0.253 |
| TTTATGGAGAAATTCTTGGGGA | 0.378 |
| TTTGATACTCTCCAAAGGGGAC | -0.915 |
| TATCAGGAAGTCAAAGTGCATC | -1.33 |
| TCTGAAACCAGACTTCTTGAAC | -0.948 |
| TTTCTGGCTGAAATCGCCTTGT | -0.617 |
| TGCAATATTCTTCTATTTCGGG | -0.612 |
| TTTTATGGAGAAATTCTTGGGG | 0.765 |
| TCTCCTTACATAACACTTCCAT | -0.551 |
| TATTCTTCTATTTCGGGAGGAG | 0.331 |
